Laboratory results: PubChem BioAssay (NCI)
This is part of a sample that, as a whole, favours compounds with a hit. Of some 83,000 tested, about 20% had one in any assay.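 Negative percent growth values reflect cell death: -40 means 40% of the cells present at the start died, and -100 means all died.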 Values without a mark were called inactive. The source made the active and inactive calls. The calls were made as follows: active = growth percent below 10; inactive = the rest.

Experiments:
Assay in all cases: NCI-60 one-dose screen, 48 h (100 = growth as untreated, 0 = no growth, -100 = all killed)
Conditions in all cases: 10 µM unless noted
HCT-15 colon = system: HCT-15 colon
HT29 colon = system: HT29 colon
SNB-75 CNS = system: SNB-75 CNS
SNB-19 CNS = system: SNB-19 CNS
U251 CNS = system: U251 CNS
PC-3 prostate = system: PC-3 prostate
SK-MEL-5 melanoma = system: SK-MEL-5 melanoma
UACC-62 melanoma = system: UACC-62 melanoma
LOX IMVI melanoma = system: LOX IMVI melanoma
SK-MEL-28 melanoma = system: SK-MEL-28 melanoma
SK-MEL-2 melanoma = system: SK-MEL-2 melanoma
EKVX NSCLC = system: EKVX NSCLC
SN12C renal = system: SN12C renal
UO-31 renal = system: UO-31 renal
TK-10 renal = system: TK-10 renal
ACHN renal = system: ACHN renal
CAKI-1 renal = system: CAKI-1 renal
A498 renal = system: A498 renal
CCRF-CEM leukemia = system: CCRF-CEM leukemia
MOLT-4 leukemia = system: MOLT-4 leukemia

Compound | growth (HCT-15 colon) | growth (HT29 colon) | growth (SNB-75 CNS) | growth (SNB-19 CNS) [%] | growth (U251 CNS) | growth (PC-3 prostate) | growth (SK-MEL-5 melanoma) | growth (UACC-62 melanoma) | growth (LOX IMVI melanoma) | growth (SK-MEL-28 melanoma) | growth (SK-MEL-2 melanoma) | growth (EKVX NSCLC) | growth (SN12C renal) | growth (UO-31 renal) | growth (TK-10 renal) | growth (ACHN renal) | growth (CAKI-1 renal) | growth (A498 renal) | growth (CCRF-CEM leukemia) | growth (MOLT-4 leukemia)
CSc1ccccc1C#C/C=C\C#Cc1ccccc1N1CCCCC1=O | 112% | 94.9% | 118% | 111 | 93.6% | 77.7% | 101% | 78.5% | 91.8% | 153% | 70.8% | 91.5% | 98.3% | 34.6% | 151% | 97.7% | 95% | 107% | 60% | 104%
O=C(c1ccccc1)C(Cl)C(Cl)c1ccccc1 (stereo not drawn) | -7.84% (active) | 20.4% | 70.7% | 92 | 78% | 83% | 88.8% | 0.557% (active) | -64.9% (active) | 67.3% | 96.3% | 79% | -13.9% (active) | -50.5% (active) | -8.89% (active) | -71.5% (active) | 38% | 103% | 5.75% (active) | 25.9%
O=C(OCCCCOC(=O)n1cnc2ccccc21)n1cnc2ccccc21 | 103% | 97% | 96% | 97.7 | 99.5% | 91.8% | 101% | 96.3% | 92.9% | 108% | 101% | 98.7% | 96% | 78.9% | 110% | 101% | 93.2% | 89.3% | 101% | 86.2%
O=[N+]([O-])c1c(S(=O)(=O)O)cc2cc(S(=O)(=O)O)ccc2c1[N+](=O)[O-] | 101% | 103% | 98.1% | 108 | 100% | 100% | 100% | 97% | 94.3% | 103% | 107% | 101% | 101% | 76.5% | 93% | 98.8% | 93.8% | 106% | 107% | 93.8%
COc1ccc(/C=C/C(=O)/C=C/c2cc3ccc(Cl)cc3[nH]c2=O)cc1 | 87.4% | 80.6% | 76.2% | 80.9 | 53.3% | 76.1% | 98.6% | 72.1% | 48.5% | 103% | 94% | 84.7% | 85.7% | 75.7% | 124% | 88.6% | 93.2% | 92.7% | 56.8% | 65.3%
OC1CC2c3ccccc3C1c1ccccc12 (stereo not drawn) | 106% | 110% | 90.5% | 117 | 95.8% | 100% | 106% | 103% | 97.3% | 112% | 117% | 108% | 106% | 95.7% | 96.9% | 111% | 94.5% | 125% | 104% | 106%
O=C1CCC/C=C\C[C@H]2C=CC(=O)/C2=C/C[C@H](C/C=C\CC(F)(F)F)O1 | -5.57% (active) | -28.9% (active) | 68.7% | 11.3 | -65.5% (active) | -42.5% (active) | -90.7% (active) | -12.1% (active) | -88.2% (active) | -28.6% (active) | -20.9% (active) | -17.7% (active) | -6.43% (active) | -93% (active) | -33.6% (active) | -84.8% (active) | 16% | -75.2% (active) | -5.64% (active) | -0.696% (active)
O=C(/C=C/CN1CCCCC1)Nc1cc2c(Nc3ccc(F)c(Cl)c3F)ncnc2cc1OCCOC(F)F | 7.81% (active) | 2.26% (active) | -12.1% (active) | 40.9 | 31.1% | 1.81% (active) | 25.3% | 34.1% | 12.5% | 48.6% | 36.1% | 11.8% | 7.28% (active) | 10.4% | 8.8% (active) | 5.75% (active) | 5.99% (active) | -21.7% (active) | 24.6% | 1.31% (active)
COc1ccc2c(c1)C=CC(C#N)N2C(=O)c1ccccc1 (stereo not drawn) | 9.74% (active) | 5.77% (active) | -14.7% (active) | 43.8 | 28.6% | 19% | -6.27% (active) | 26.3% | 20% | 58.9% | 67.4% | 49.8% | 38.4% | 53% | 70.9% | 33.9% | 23.6% | -5.22% (active) | 15.2% | 11.9%
Cc1cccc2cc(/C=C/C(=O)/C=C/c3ccc(Cl)cc3)c(=O)[nH]c12 | 43.6% | 7.76% (active) | 79.7% | 49.5 | 10.6% | 33.8% | 91.2% | 30.4% | 4.24% (active) | 75.4% | 91% | 62.5% | 47.6% | 69.7% | 105% | 60.5% | 91.1% | 63.1% | 14.7% | 32.4%
Cn1c(=O)c2c(nc3n2CCN(CCc2ccc(OCCN4CCOCC4)cc2)C3)n(C)c1=O | 105% | 107% | 101% | 108 | 105% | 94.1% | 94.2% | 98.8% | 97% | 111% | 101% | 102% | 104% | 93.8% | 104% | 106% | 97.5% | 81.3% | 105% | 98%
O=[N+]([O-])c1cccc(-c2cc(-c3cc(Br)ccc3O)[nH]n2)c1 | 15.6% | 48.3% | 38.8% | 25.4 | 17.9% | 13% | 6.28% (active) | 15.2% | 6.51% (active) | 42.1% | 24% | 18.1% | 24.8% | 20.1% | 12.5% | 10.2% | 40.5% | 40% | 8.04% (active) | 4.68% (active)
CCN(CC)CCCNc1nc(C)cc(Nc2ccc3nc(C)cc(N)c3c2)n1 | 105% | 92.5% | 90.9% | 108 | 100% | 76% | 112% | 117% | 95.6% | 111% | 36.1% | 96.2% | 94.7% | 89.7% | 88% | 101% | 95.6% | 125% | 99.4% | 112%
O=S(=O)(NCCNc1cc(-c2cn(-c3ccccc3)nc2-c2ccccc2)ccn1)c1cccc2ccccc12 | 43.4% | 23.6% | 59% | 67 | 53.3% | 15.3% | 26.5% | 56.5% | 45.8% | 62.9% | 89.5% | 36.5% | 58.9% | 22.3% | 66.8% | 51.7% | 49.8% | 72.5% | 83.5% | 28.4%
COc1ccc2c(c1)NC(=O)CN2c1nc(NC2CC2)nc2ccccc12 | 10.5% | 3.45% (active) | 31.4% | 29.9 | 11.8% | 4.75% (active) | -55.3% (active) | 26.1% | 34.9% | 54.7% | 25.7% | 27.8% | 39.1% | 28.7% | 23.6% | 24.9% | 32.9% | -12.8% (active) | 31.7% | 33.9%
O=C(Cc1n[nH]c(=O)c2ccccc12)OCc1c(Cl)cccc1Cl | 43.6% | 51.4% | 90% | 105 | 54% | 80.5% | 56.9% | 70.4% | 47.1% | 112% | 35.5% | – | 102% | 103% | 99% | 74.7% | 107% | 91.3% | 61% | –
